A selection: hits, their analogues and other compounds. The true share with any hit is near 9.2%.
SMN2 splice up: increases expression of the SMN2 splice variant | HEK293 SMN2-luciferase splicing reporter, luminescence, 30-36 h | Potency, µM (doses to about 46.1 µM), for the others: top-dose activity change, positive = activation, actives largely listed as activators | actives 2.8% (n = 210,000) | AID 1458; also: % of control where 0% means no effect; nearly all actives have a fitted effect of over 55% in size
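qHTS luciferase splicing reporter: luminescence rises when SMN2 exon 7 is included in transfected HEK293 cells. Compound exposure lasted 30-36 h at 37C, with 4.5 mM final sodium butyrate as control, followed by a ONE-Glo read.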
Rab9 prom act: activates the Rab9 promoter; actives 2.8% (n = 320,000); Huh7 Rab9 promoter-luciferase reporter, luminescence, 24 h; Potency, µM (top dose mostly 9.22 µM), inactives show top-dose activation, negative = inhibition, usual class: activators; also: % of control where 0% means no effect; nearly all actives have a fitted effect of over 60% in size
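Using Huh7 cells stably transfected with Rab9 promoter–luciferase, compounds were incubated 24 h at 37 °C, 5% CO2; luciferase luminescence was read 10 min after reagent addition.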
ELG1 repair inh: blocks ELG1-dependent DNA repair in HEK293T cells. Potency, µM (series often up to 46.1 µM), without a hit: at the top dose activity change, negative = inhibition, hits mostly inhibitors. actives 2.3% (n = 330,000). AID 504467. HEK293T ELG1-luciferase reporter, luminescence, 16 h; DNA damage induced by 5-fluorouridine; also: % is scaled to controls: 0 for no effect and ±100 for the full control effect; nearly all actives have a fitted effect of over 55% in size
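Luminescence from the luciferase reporter, measured 30 min after ONE-Glo reagent at room temperature, was the read-out. Beforehand, 2,000 cells per well were exposed for 16 hr at 37 °C to 5-fluorouridine together with compound or vehicle.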
FLuc counter: inhibits or activates purified firefly luciferase, miR-21 counter-screen. P08659. purified FLuc, Km substrates, luminescence inhibition. Potency, µM (top dose mostly 57.5 µM), without a hit: at the highest dose activity change, negative = inhibition, hits mostly inhibitors. actives 6.9% (n = 360,000). AID 588342;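 also: plate controls were vehicle for no effect and reference inhibitor for full effect; nearly all actives have a fitted effect of over 55% in size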
Target sequence (P08659 whole entry, looked up): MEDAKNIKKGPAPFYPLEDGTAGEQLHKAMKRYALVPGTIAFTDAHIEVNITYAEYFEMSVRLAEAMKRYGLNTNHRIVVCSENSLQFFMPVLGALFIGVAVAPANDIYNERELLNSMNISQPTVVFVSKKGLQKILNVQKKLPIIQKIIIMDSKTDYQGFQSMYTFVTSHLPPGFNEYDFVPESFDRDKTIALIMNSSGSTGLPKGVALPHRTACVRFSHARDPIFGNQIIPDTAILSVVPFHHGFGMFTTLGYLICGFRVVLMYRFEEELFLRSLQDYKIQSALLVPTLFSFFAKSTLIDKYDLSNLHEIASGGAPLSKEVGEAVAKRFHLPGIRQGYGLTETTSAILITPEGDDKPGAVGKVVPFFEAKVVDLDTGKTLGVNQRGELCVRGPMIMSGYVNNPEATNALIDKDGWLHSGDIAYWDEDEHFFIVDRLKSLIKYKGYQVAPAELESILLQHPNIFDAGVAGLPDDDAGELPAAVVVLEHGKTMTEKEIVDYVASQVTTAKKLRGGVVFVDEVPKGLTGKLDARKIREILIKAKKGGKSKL
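Biochemical qHTS of compounds, final roughly 60 µM downward over six points, against 10 nM purified firefly luciferase using Km concentrations of substrates (10 uM D-luciferin, 10 uM ATP) in Tris acetate pH 7.5 buffer; luminescence output.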
NPC1 promoter act: activators of NPC1 promoter; Potency, µM (highest dose often 9.22 µM), for the others: top-dose activation, usual class: activators; actives 2.4% (n = 320,000); Huh7 NPC1 promoter luciferase reporter, 24 h; also: % of control where 0% means no effect; nearly all actives have a fitted effect of over 60% in size
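Stable NPC1-promoter luciferase Huh7 line; cpd (DMSO) 24 h, 37 °C, 5% CO2; Amplite luciferase reagent 10 min RT; luminescence readout. qHTS format.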
ELG1 genotoxic: inducers of genotoxicity in HEK293T ELG1-luciferase cells; HEK293T ELG1-luciferase reporter, luminescence, 16 h; actives 1.3% (n = 330,000); Potency, µM (top dose mostly 46 µM), for the others: at the top dose activity change, positive = activation, actives largely listed as activators; also: % of control where 0% means no effect; nearly all actives have a fitted effect of over 60% in size
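Step 1: seed 2,000 HEK293T ELG1-luciferase cells per well. Step 2: add compound or DMSO, incubate 16 hr at 37 °C. Step 3: ONE-Glo, 30 min at room temperature, read luminescence.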
An asterisk follows results filed as active; ? = inconclusive; . = not tested or not shown; [ ] = remark or other dose. Calls follow the shape of the dose curve; as a rule, active = well fitted curve in the direction sought with a large enough effect; inconclusive = small, poorly fitted or top-dose-only effect, or another doubt; inactive = no such curve, though single readings can be large; an effect the other way counts as inactive or inconclusive. Potency is read from the fitted curve at half-maximal effect.

SMILES	SMN2 splice up	Rab9 prom act	ELG1 repair inh	FLuc counter	NPC1 promoter act	ELG1 genotoxic
Cn1cccc1/C=N/NC(=O)c1cc2ccccc2cc1O	.	?	?	19µM*	?	?
O=C(O)[C@@H]1[C@@H](C(=O)NCc2ccncc2)[C@@H]2C=C[C@@H]1O2	-8.3%[9.22 µM]	.	.	.	.	.
COc1ccc(N2C(=O)c3ccccc3NC23CCCC3)cc1	11.2µM*	2.51µM*	?	?	3.98µM*	?
Cc1ccc(OCC(=O)NCc2cccs2)c([N+](=O)[O-])n1	12.2%	11.1%	13.5%	-0.3%	0.2%	8.2%
O=C(N/N=C/C(Br)=C/c1ccccc1)c1ccncc1	.	2.3%	?	23.9µM*	-2.3%	11.7%
Cc1nc2c(-c3ccccc3)c(C)nn2c(N)c1-c1ccccc1	12.6µM*	1.58µM*	?	1.07µM*	2.24µM*	?
CC(C)c1nn2c(=O)cc(COC(=O)c3ccc(NC(=O)c4ccccc4Cl)cc3)nc2s1	.	.	.	-2.2%	.	.
C/C(=N\NC(=O)c1cc(C)nc2ccccc12)c1ccccn1	.	-24.3%	?	.	-9.5%	?
O=C1Nc2ccccc2/C1=C\C(=O)c1ccccc1	.	-0.5%	?	?	-4.8%	1.1%
C/C(=N\Nc1nccnc1Cl)c1ccc(O)c(C)c1	.	?	?	10.7µM*	?	?
O=C(COC(=O)c1ccccc1O)Nc1ccc2ccccc2c1	.	.	?	.	.	7.0%
COC(=O)c1ccccc1NC(=O)c1ccc(-c2ccc(Br)cc2)o1	28.3%	0.794µM*	?	-7.4%	10.4%	1.84µM*
CCOc1ccc2nc(N3CCCC(C(=O)Nc4ccc(CC)cc4)C3)sc2c1 (stereo not given)	15.9%	.	.	?	.	.
COc1ccc(C(C)=O)cc1COc1ccc(F)cc1	-10.6%	-3.9%	14.2%	6.2%	-9.5%	-2.5%
CCCCc1ccc(NC(=O)c2cc3c(=O)n4ccccc4nc3s2)cc1	5.5%	.	.	3.8%	.	.
CCN(CCCNC(=O)c1nn(-c2ccc(C)cc2)c(=O)c2c1c1ccccc1n2C)c1ccccc1	-0.9%	.	.	-1.9%	.	.
O=C(O)c1ccc(N/N=C/c2ccnc3ccccc23)cc1	.	?	?	1.35µM*	0.562µM*	?
COc1ccc(-c2ccc(-c3nc4c(c(=O)[nH]c(=O)n4Cc4ccccc4)n3C)o2)c([N+](=O)[O-])c1	.	-12.3%	5.8µM*	-1.8%	-8.6%	-1.8%
Cc1ccc(S(=O)(=O)N=S(CC2CC2(Cl)Cl)CC2CC2(Cl)Cl)cc1 (stereo not given)	18.4%	-2.4%	-10.2%	0.7%	-2.3%	-1.5%
Cc1ccc(CSc2nc3ccncc3[nH]2)cc1	7.08µM*	?	?	2.69µM*	?	?
O=C(CN1C(=O)C2C3C=CC(C3)C2C1=O)Nc1ccc(S(=O)(=O)N2CCCCC2)cc1 (stereo not given)	-15.5%	-7.1%	-8.1%	-2.6%	-7.8%	-1.1%
O=C(Nc1cc(Cl)ccc1N1CCOCC1)c1ccc(Br)o1	.	0.562µM*	?	0.849µM*	3.16µM*	1.16µM*
CC1(c2ccccc2)NC(=O)N(CC(=O)Nc2ccccc2C(=O)NC2CC2)C1=O (stereo not given)	.	9.0%	16.6%	5.2%	-6.2%	-0.7%
CN(C)CCCNc1cc(C(C)(C)C)nc2c(-c3ccccc3)cnn12	.	3.98µM*	?	8.49µM*	3.55µM*	?
CNC(=O)c1ccc(-c2ccccc2)s1	6.6%	?	?	13.5µM*	?	?
O=C(CSc1ccccn1)Nc1nc2ccccc2s1	18.8%	21.4%	?	?	22.2%	?
c1ccc(-c2nc(NCc3ccco3)c3ccccc3n2)nc1	-9.8%	2.6%	7.31µM*	-1.8%	-0.5%	-9.5%
CCN(CC)c1ccc(/C=C/C(=O)C2C(=O)C=C(C)OC2=O)cc1 (stereo not given)	?	2.82µM*	?	8.49µM*	1.58µM*	?

Screens deposited in PubChem BioAssay by National Center for Advancing Translational Sciences (NCATS).
